Compounds with a hit are over-represented: about 2.2% of the library has one in this group of screens.
BaF3 tox – parental Ba/F3 cell viability inhibition, counter-screen for JAK2V617F inhibitor project, murine pro-B, CellTiter-Glo luminescence; CellTiter-Glo ATP luminescence; inhibition, % at 5.6 µM; hit rate 1.1% among 220,000; AID 1486, 2009;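 active means inhibition above a per-campaign cutoff, the mean inhibition of all tested compounds plus 3 SD, cut at about 27% in these data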
IEC-6 tox – cytotoxicity in IEC-6 intestinal epithelial cells, primary screen, cytotoxicity control for KLF5 inhibitor project, cell-based, luminescence; IEC-6 cytotoxicity, luminescence viability; inhibition, % at 5 µM; hit rate 0.78% among 290,000; in the data active means inhibition above about 22%
APP transl inh – inhibitors of APP translation via 5'UTR reporter, primary screen, APP 5'UTR luciferase, SH-SY5Y cells. SH-SY5Y APP 5'UTR-luciferase reporter, luminescence. inhibition, % at 2 µM. hit rate 0.82% among 190,000. AID 1285, 2008;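 active means inhibition above a set limit, derived from the sample mean plus 3 SD, cut at about 45% in these data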
Ba/F3 V617F tox – reduced viability of JAK2V617F-dependent Ba/F3 cells, primary screen, JAK2V617F inhibitor project, cell-based, Ba/F3 EpoR-JAK2V617F, luminescence. ATP luminescence. inhibition, % at 5.6 µM. hit rate 1.1% among 220,000. AID 1446, 2008;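 active means inhibition above the campaign mean plus 3 SD over all tested compounds, cut at about 24% in these data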;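 further: cytokine-independent growth of Ba/F3 cells driven by EpoR plus mutant JAK2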
aSyn 5UTR inh – MLPCN primary screen, SNCA 5' untranslated region. alpha-synuclein 5'UTR reporter, inhibitor activity. inhibition, % (tested at 7.5 µM). hit rate 0.82% among 300,000. AID 1813, 2009; in the data active means inhibition above about 60%;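 further: H4 neuroglioblastoma cells stably carrying SNCA 5'UTR luciferase fusion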
KLF5 inh – KLF5 expression inhibitors, primary screen, DLD-1 cells, luminescence; DLD-1 KLF5 promoter-luciferase reporter; inhibition, % at 5 µM; hit rate 0.23% among 290,000; AID 1700, 2009;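 active means inhibition above a per-plate limit of that plate's mean compound inhibition plus 3 SD, cut at about 60% in these data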;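 further: higher means less KLF5 promoter-driven luciferase light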
Numbers stand for hits; n = inactive; x = no result given.

SMILES	BaF3 tox	IEC-6 tox	APP transl inh	Ba/F3 V617F tox	aSyn 5UTR inh	KLF5 inh
CCCCCN(C(=O)NC(=O)NC(C)CC)S(C)(=O)=O (stereo unspecified)	89	n	n	n	n	n
O=C(C[n+]1cc(-c2ccc(Br)cc2)n2c1CCCCC2)c1ccccc1	49.3	n	n	38.2	n	n
CCCCCC(=O)Nc1ccc(C2C(=O)c3ccccc3C2=O)cc1	x	n	x	x	n	n
OCC[C@@H]1C[C@H](O)[C@@H](O)[C@]2(CCc3ccccc3CO2)O1	x	n	x	x	n	n
O=C1C=CC(=O)C(C2=C3C(=O)N(CCc4ccccc4)CC(=O)N3CCC2)=C1	n	n	64.7	n	n	n
Cc1ccccc1N=C/C=C1\N(C)c2ccccc2C1(C)C	47.7	n	n	n	n	n
NS(=O)(=O)c1ccc(CNC(=O)Cc2c(F)cccc2Cl)cc1	60	n	n	n	n	n
CCOC(=O)c1c(NC(=O)c2ccc(S(=O)(=O)N3CCOCC3)cc2)sc2c1CCN(C)C2	32.9	n	n	n	x	n
CCCCC(CCC(=O)Nc1ccn(-c2ccccc2)n1)C(=O)O (stereo unspecified)	63.1	n	x	n	n	n
CC(C)CNC(=O)c1c(F)c(F)c(F)c(F)c1F	74	n	n	n	n	n
CCOc1cc(N2CCOCC2)c(OCC)cc1NC(=O)CCS(=O)(=O)c1ccc(Cl)cc1	n	n	n	n	n	n
CC(=O)Nc1ccc(NC(=O)c2sc3nc4n(c(=O)c3c2C)CCCCC4)cc1	n	n	n	n	76	n
Oc1c(CN2CCOCC2)cc(COCc2ccccc2)c2cccnc12	n	n	92	n	114	n
Cc1ccc(COc2ccc(CNCCCN3CCCCCC3=O)cc2)cc1	x	n	x	x	n	n
CC(C)NCCCCOc1ccc(Br)cc1Cl	n	n	n	n	n	n
C[C@@H]1CCC[C@H](C)N1Cc1nc(Cc2ccccc2Cl)no1	n	n	n	n	n	n
O=C(Nc1ccc(S(=O)(=O)N2CCOCC2)cc1)c1ccc(CN2CCc3ccccc3C2)cc1	50.5	n	n	63.4	n	n
CC(=O)N1CCOc2ccc(S(=O)(=O)NC(C)c3ccccc3)cc21 (stereo unspecified)	x	n	x	x	n	n
Cc1ccc(C(=O)Nc2ccc3ncccc3c2)cc1	x	n	x	x	84	n
O=C(C/C=N\O)Nc1ccc(Oc2ccccc2)cc1	n	n	n	n	n	n
Fc1ccccc1/C=N/Nc1nc(-c2ccccn2)nc2ccccc12	n	n	x	n	81	n
COc1ccc(-c2c(NC(=O)c3ccco3)oc3ccccc3c2=O)cc1OC	x	n	x	x	n	n
CC(C)(C)c1ccc(/C=C(\c2nc3ccccc3[nH]2)S(=O)(=O)c2ccccc2)cc1	x	x	x	x	n	x
CCN(C(=O)COC(=O)CSc1ccccc1)c1c(N)n(Cc2ccccc2)c(=O)[nH]c1=O	x	x	x	x	n	x
O=c1c2cccnc2[nH]c(=S)n1CCCN1CCN(c2ccc(F)cc2)CC1	n	n	n	n	n	n
SMILES	BaF3 tox	IEC-6 tox	APP transl inh	Ba/F3 V617F tox	aSyn 5UTR inh	KLF5 inh
Oc1ccc(N=Nc2ccc3c(c2)OCCO3)c2cccnc12	n	n	n	n	103.6	n
COc1cc(C(=O)N2CCN(c3ccc(C)cc3C)CC2)cc(OC)c1OC	44	42	76	37	n	n
Cc1cc(-n2c(C)cc(C(=O)CCl)c2C)no1	n	n	n	n	119	n
O=[N+]([O-])c1cccc(-c2cc3cccc[n+]3cc2-c2cccc([N+](=O)[O-])c2)c1	n	n	n	n	n	n
S=C(Nc1ccc(Cl)cc1)N(CCCN1CCOCC1)Cc1ccco1	32	n	n	37	n	n
Cc1sc2ncn(CC(=O)N3CCN(c4ccccc4)CC3)c(=O)c2c1S(=O)(=O)N1CCOCC1	x	n	x	x	n	n
COC(=O)c1cc(NC(=O)c2c(Cl)nc3sccn23)cc(C(=O)OC)c1	n	n	n	n	79.5	n
O=c1c2sc(-c3ccccc3)cc2nc2n1CCC2	n	n	n	n	82.4	n
O=C(NCCC1CCCCN1S(=O)(=O)c1ccc(Cl)cc1)C(=O)NCc1ccncc1 (stereo unspecified)	x	x	x	x	62	x
CCCCOn1c(C)c(C(=O)OCC)c2c3nonc3ccc21	n	n	n	n	n	n

Bioassay records deposited in PubChem BioAssay by several laboratories.
